{"source": "PubChem BioAssay AID1159580", "about": "(chemical genetic matrix, 2015)", "assay": "chemical genetic growth profiling, strain panel (AID 1159580);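 also: tested at 20 µM; growth read once vehicle control cultures reached saturation at 30 °C; 1 = growth at the plate median or of vehicle wells; lower values mean less growth of the strain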", "details": "S. cerevisiae deletion strains, growth OD", "key": {"[1]": {"details": "locus YDL101C, strain DUN1, hits give low values"}, "[2]": {"details": "locus YHR030C, strain SLT2, hits give low values"}}, "note": "The campaign covered roughly 5,500 compounds. About 2,000 (36%) were called active. Another 18% or so got no clear call; they are omitted. This is one part of the list. Unmarked numbers belong to inactive results. Rule as the data show it: active = normalized growth mostly below about 0.91 (no sharp cut-off); inconclusive = no clear call, values can overlap the other calls; inactive = mostly above about 0.92."}
{"smiles": "CCCCCCCCCCCCSc1ncn[nH]1", "values": [{"measurement": "normalized growth", "setting": "locus YAR019C, strain CDC15, hits give low values", "value": 0.985}, {"measurement": "normalized growth", "setting": "locus YBL105C, strain PKC1, hits give low values", "value": 0.976}, {"measurement": "normalized growth", "setting": "locus YBR135W, strain CKS1, hits give low values", "value": 0.968}, {"measurement": "normalized growth", "setting": "locus YBR136W, strain MEC1, hits give low values", "value": 0.973}, {"measurement": "normalized growth", "setting": "locus YBR160W, strain CDC28, hits give low values", "value": 0.971}, {"measurement": "normalized growth", "setting": "locus YDL017W, strain CDC7, hits give low values", "value": 0.977}, {"measurement": "normalized growth", "setting": "locus YDL028C, strain MPS1, hits give low values", "value": 0.976}, {"measurement": "normalized growth", "setting": "[1]", "value": 0.975}, {"measurement": "normalized growth", "setting": "locus YDL108W, strain KIN28, hits give low values", "value": 0.969}, {"measurement": "normalized growth", "setting": "locus YDL132W, strain cdc53, hits give low values", "value": 0.976}, {"measurement": "normalized growth", "setting": "locus YDL214C, strain PRR2, hits give low values", "value": 0.735}, {"measurement": "normalized growth", "setting": "locus YDR052C, strain DBF4, hits give low values", "value": 0.975}, {"measurement": "normalized growth", "setting": "locus YDR054C, strain cdc34, hits give low values", "value": 0.98}, {"measurement": "normalized growth", "setting": "locus YDR226W, strain ADK1, hits give low values", "value": 0.968}, {"measurement": "normalized growth", "setting": "locus YDR477W, strain SNF1, hits give low values", "value": 0.734}, {"measurement": "normalized growth", "setting": "locus YER123W, strain YCK3, hits give low values", "value": 0.645}, {"measurement": "normalized growth", "setting": "locus YER133W, strain GLC7, hits give low values", "value": 0.88}, {"measurement": "normalized growth", "setting": "locus YFL009W, strain cdc4, hits give low values", "value": 0.971}, {"measurement": "normalized growth", "setting": "locus YFL029C, strain CAK1, hits give low values", "value": 0.981}, {"measurement": "normalized growth", "setting": "locus YFR003C, strain YPI1, hits give low values", "value": 0.977}, {"measurement": "normalized growth", "setting": "locus YFR019W, strain FAB1, hits give low values", "value": "0.443 (active)"}, {"measurement": "normalized growth", "setting": "locus YFR028C, strain CDC14, hits give low values", "value": 0.977}, {"measurement": "normalized growth", "setting": "locus YGR040W, strain KSS1, hits give low values", "value": 0.817}, {"measurement": "normalized growth", "setting": "locus YGR052W, strain FMP48, hits give low values", "value": "0.511 (active)"}, {"measurement": "normalized growth", "setting": "locus YGR092W, strain DBF2, hits give low values", "value": 0.595}, {"measurement": "normalized growth", "setting": "[2]", "value": "0.135 (active)"}, {"measurement": "normalized growth", "setting": "locus YHR079C, strain IRE1, hits give low values", "value": "0.254 (active)"}, {"measurement": "normalized growth", "setting": "locus YHR082C, strain KSP1, hits give low values", "value": "0.209 (active)"}, {"measurement": "normalized growth", "setting": "locus YHR205W, strain SCH9, hits give low values", "value": "0.294 (active)"}, {"measurement": "normalized growth", "setting": "locus YIL147C, strain SLN1, hits give low values", "value": 0.978}, {"measurement": "normalized growth", "setting": "locus YJL095W, strain BCK1, hits give low values", "value": "0.279 (active)"}, {"measurement": "normalized growth", "setting": "locus YJL128C, strain PBS2, hits give low values", "value": 0.939}, {"measurement": "normalized growth", "setting": "locus YJL157C, strain FAR1, hits give low values", "value": 0.728}, {"measurement": "normalized growth", "setting": "locus YJR016C, strain ILV3, hits give low values", "value": 0.975}, {"measurement": "normalized growth", "setting": "locus YJR066W, strain TOR1 (second series), hits give low values", "value": 0.738}, {"measurement": "normalized growth", "setting": "locus YJR066W, strain TOR1, hits give low values", "value": "0.297 (active)"}, {"measurement": "normalized growth", "setting": "locus YKL048C, strain ELM1, hits give low values", "value": 0.821}, {"measurement": "normalized growth", "setting": "locus YKL067W, strain YNK1, hits give low values", "value": 0.85}, {"measurement": "normalized growth", "setting": "locus YKL193C, strain SDS22, hits give low values", "value": 0.976}, {"measurement": "normalized growth", "setting": "locus YKL203C, strain TOR2, hits give low values", "value": 0.731}, {"measurement": "normalized growth", "setting": "locus YLR113W, strain HOG1, hits give low values", "value": "0.479 (active)"}, {"measurement": "normalized growth", "setting": "locus YLR133W, strain CKI1, hits give low values", "value": "0.566 (active)"}, {"measurement": "normalized growth", "setting": "locus YLR403W, strain SFP1, hits give low values", "value": "0.447 (active)"}, {"measurement": "normalized growth", "setting": "locus YML070W, strain DAK1, hits give low values", "value": 0.789}, {"measurement": "normalized growth", "setting": "locus YMR001C, strain CDC5, hits give low values", "value": 0.976}, {"measurement": "normalized growth", "setting": "locus YMR205C, strain PFK2 (second series), hits give low values", "value": 0.771}, {"measurement": "normalized growth", "setting": "locus YMR277W, strain FCP1, hits give low values", "value": 0.975}, {"measurement": "normalized growth", "setting": "locus YNL006W, strain LST8, hits give low values", "value": 0.986}, {"measurement": "normalized growth", "setting": "locus YNL020C, strain ARK1, hits give low values", "value": "0.523 (active)"}, {"measurement": "normalized growth", "setting": "locus YNL161W, strain CBK1, hits give low values", "value": 0.981}, {"measurement": "normalized growth", "setting": "locus YNL183C, strain NPR1, hits give low values", "value": "0.444 (active)"}, {"measurement": "normalized growth", "setting": "locus YNL207W, strain RIO2, hits give low values", "value": 0.978}, {"measurement": "normalized growth", "setting": "locus YNL222W, strain SSU72, hits give low values", "value": 0.972}, {"measurement": "normalized growth", "setting": "locus YNL307C, strain MCK1 (second series), hits give low values", "value": "0.478 (active)"}, {"measurement": "normalized growth", "setting": "locus YOL078W, strain AVO1, hits give low values", "value": 0.973}, {"measurement": "normalized growth", "setting": "locus YOL136C, strain PFK27, hits give low values", "value": 0.723}, {"measurement": "normalized growth", "setting": "locus YOR061W, strain CKA2, hits give low values", "value": 0.84}, {"measurement": "normalized growth", "setting": "locus YOR119C, strain RIO1, hits give low values", "value": 0.655}, {"measurement": "normalized growth", "setting": "locus YOR231W, strain MKK1, hits give low values", "value": "0.439 (active)"}, {"measurement": "normalized growth", "setting": "locus YOR329C, strain SCD5, hits give low values", "value": 0.984}, {"measurement": "normalized growth", "setting": "locus YPL031C, strain PHO85, hits give low values", "value": "0.542 (active)"}, {"measurement": "normalized growth", "setting": "locus YPL153C, strain RAD53, hits give low values", "value": "0.556 (active)"}, {"measurement": "normalized growth", "setting": "locus YPL204W, strain HRR25, hits give low values", "value": "0.556 (active)"}, {"measurement": "normalized growth", "setting": "locus YPL209C, strain IPL1, hits give low values", "value": 0.982}, {"measurement": "normalized growth", "setting": "locus YPL256C, strain CLN2, hits give low values", "value": "0.318 (active)"}, {"measurement": "normalized growth", "setting": "locus YPR025C, strain CCL1, hits give low values", "value": 0.972}, {"measurement": "normalized growth", "setting": "locus YPR106W, strain ISR1, hits give low values", "value": 0.991}, {"measurement": "normalized growth", "setting": "locus YPR111W, strain DBF20, hits give low values", "value": 0.973}, {"measurement": "normalized growth", "setting": "strain NNK1, hits give low values", "value": 0.983}, {"measurement": "normalized growth", "setting": "strain TSCII, hits give low values", "value": 0.975}]}
{"smiles": "CCCCCCCCCCCCSc1nnc(N)s1", "values": [{"measurement": "normalized growth", "setting": "locus YAL013W, strain DEP1, hits give low values", "value": 1.01}, {"measurement": "normalized growth", "setting": "locus YBR229C, strain ROT2, hits give low values", "value": 0.994}, {"measurement": "normalized growth", "setting": "[1]", "value": 1.05}, {"measurement": "normalized growth", "setting": "locus YDR150W, strain NUM1, hits give low values", "value": 1.01}, {"measurement": "normalized growth", "setting": "locus YEL061C, strain CIN8, hits give low values", "value": 1}, {"measurement": "normalized growth", "setting": "locus YGR078C, strain PAC10, hits give low values", "value": 0.999}, {"measurement": "normalized growth", "setting": "locus YGR229C, strain SMI1, hits give low values", "value": 0.977}, {"measurement": "normalized growth", "setting": "[2]", "value": 0.964}, {"measurement": "normalized growth", "setting": "locus YHR087W, strain rtc3, hits give low values", "value": 1.02}, {"measurement": "normalized growth", "setting": "locus YJL187C, strain SWE1, hits give low values", "value": 0.995}, {"measurement": "normalized growth", "setting": "locus YJR043C, strain POL32, hits give low values", "value": 0.984}, {"measurement": "normalized growth", "setting": "locus YJR075W, strain HOC1, hits give low values", "value": 1.01}, {"measurement": "normalized growth", "setting": "locus YLR039C, strain RIC1, hits give low values", "value": 0.981}, {"measurement": "normalized growth", "setting": "locus YLR058C, strain SHM2 (second series), hits give low values", "value": 0.991}, {"measurement": "normalized growth", "setting": "locus YLR085C, strain ARP6, hits give low values", "value": 0.953}, {"measurement": "normalized growth", "setting": "locus YLR262C, strain YPT6, hits give low values", "value": 1}, {"measurement": "normalized growth", "setting": "locus YML094W, strain GIM5, hits give low values", "value": 1.12}, {"measurement": "normalized growth", "setting": "locus YMR219W, strain ESC1, hits give low values", "value": 0.996}, {"measurement": "normalized growth", "setting": "locus YMR263W, strain SAP30, hits give low values", "value": 0.968}, {"measurement": "normalized growth", "setting": "locus YMR307W, strain GAS1, hits give low values", "value": 0.933}, {"measurement": "normalized growth", "setting": "locus YNL153C, strain GIM3, hits give low values", "value": 1.02}, {"measurement": "normalized growth", "setting": "locus YNL298W, strain CLA4 (second series), hits give low values", "value": 0.976}, {"measurement": "normalized growth", "setting": "locus YNL322C, strain KRE1, hits give low values", "value": 0.983}, {"measurement": "normalized growth", "setting": "locus YNR030W, strain Alg12, hits give low values", "value": 1.02}, {"measurement": "normalized growth", "setting": "locus YPL055C, strain LGE1, hits give low values", "value": 1.02}, {"measurement": "normalized growth", "setting": "locus YPL241C, strain CIN2, hits give low values", "value": 0.978}, {"measurement": "normalized growth", "setting": "locus YPR135W, strain CTF4, hits give low values", "value": 1.21}]}
